Experimental findings from PubChem BioAssay AID751 (NMMLSC, 2007) are described below.

Each structure is given as a SMILES string. Hit rate of the full screen: of about 24,000 compounds, about 40 (0.2%) were called active.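 The calls were made as follows: active = inhibition of disassembly above about 33% (limit read from the data); inconclusive = likely self-fluorescent, control bead median signal at least 40; inactive = the rest.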 This excerpt belongs to a sample that is enriched for actives.

The test system of the test is 26S proteasome (yeast, GFP-tagged, ATP-dependent disassembly). Kind of test: blockers of yeast 26S proteasome breakdown – biochemical, bead-based flow cytometry, GFP-tagged proteasome, primary screen (AID 751).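 Also: plate controls were ATP control with full disassembly for no effect and ATP-gamma-S intact proteasomes for full effect; higher percent means more bead fluorescence retained so stronger block of disassembly.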 Particulars: anti-FLAG beads, stronger effect = higher value, concentration not given here.
Regarding `CCCCc1nc2c(=O)[nH]c3ccccc3c2o1`, the inhibition of disassembly is 0.25% (inactive).

As for `Cn1c(C(=O)NCCN2CCc3ccccc3C2)cc2c(=O)[nH]c3ccccc3c21`, the inhibition of disassembly was -0.79% (inactive).

For the compound `CCOC(=O)c1ccc(NC(=O)CS(=O)(=O)c2cn(CC)c3ccccc23)cc1`, the inhibition of disassembly was -1.63% (inactive).

As for `CCOC(=O)Cn1c(=O)oc2cc(S(=O)(=O)NCC3CCCO3)ccc21` (stereo not drawn), the inhibition of disassembly is -1.43% (inactive).

Take `Cc1c2cnn(-c3ccccc3)c(=O)c2c(C)n1CCCC(=O)N1CCN(C)CC1`: the inhibition of disassembly was 0.62% (inactive).

Take `O=C(CCN1C(=O)c2ccncc2C1=O)Nc1ccc2c(c1)OCCO2`: the inhibition of disassembly is -0.98% (inactive).

On to `O=C(c1ccccc1)c1ccc2nc(N3CCCCC3)c3nncn3c2c1`, for which the inhibition of disassembly is 3.43% (inactive).

For `COc1ccc(N2C(=O)C3CCCN3C2c2cccc(OC)c2)cc1` (stereo not drawn), the inhibition of disassembly is 0.89% (inactive).

Regarding `O=C(C(NS(=O)(=O)c1cccc2nsnc12)c1ccccc1)N1CCN(c2ccccn2)CC1` (stereo not drawn), the inhibition of disassembly was 0.34% (inactive).

As for `CCn1cc(C(=O)N2CCN(C3CCCCC3)CC2)c2cc(OC)c(OC)cc2c1=O`, the inhibition of disassembly was -1.25% (inactive).

On to `CN(Cc1ccccc1)C(=O)CCNC(=O)Cn1cnc2ccccc2c1=O`, for which the inhibition of disassembly is -0.53% (inactive).

Regarding `C=CCOc1ccc(C2/C(=C(\O)c3c(C)[nH]c(C(=O)OC)c3C)C(=O)C(=O)N2CCN(C)C)cc1` (stereo not drawn), the inhibition of disassembly is -2.37% (inactive).

Regarding `COc1ccc(-c2nc(CS(=O)CC(=O)N3CCc4ccccc4C3)c(C)o2)cc1` (stereo not drawn), the inhibition of disassembly was 1.96% (inactive).

For `CCCCNC(=O)c1c[nH]c2ccc(S(=O)(=O)Nc3ccc(OCC)cc3)cc2c1=O`, the inhibition of disassembly was 0.53% (inactive).

In the case of `CCCn1c(C(O)c2ccc(OCC)cc2)nc2ccccc21` (stereo not drawn), the inhibition of disassembly was 0.49% (inactive).

As to `CC(=O)Nc1ccc(S(=O)(=O)N2CCC(N(C)CCC(C)C)CC2)cc1`, the inhibition of disassembly was 0.37% (inactive).

For the compound `COc1ccc(CCNC(=O)c2ccc3c(c2)NC(=O)C(N2CCOCC2)S3)cc1OC` (stereo not drawn), the inhibition of disassembly was 7.35% (inactive).

For `CCn1cc(C(=O)NC2CCCCCC2)c(=O)c2cc(S(=O)(=O)N3CCCCC3)ccc21`, the inhibition of disassembly was -0.53% (inactive).

On to `COc1cc(C(O)c2nc3ccccc3n2C)cc(OC)c1OC` (stereo not drawn), for which the inhibition of disassembly was 1.95% (inactive).

As to `Brc1cnc(N2CCCC2)nc1N1CCCCC1`, the inhibition of disassembly was -0.98% (inactive).

`CCOC(=O)Cn1c(=O)oc2cc(S(=O)(=O)N(C)Cc3ccco3)ccc21`: the inhibition of disassembly was 0.3% (inactive).

For the compound `Cc1nc2sc(C(c3ccco3)N3CCC4(CC3)OCCO4)c(O)n2n1` (stereo not drawn), the inhibition of disassembly is -1.33% (inactive).

Regarding `Cc1ccc(C2CC(=O)NC(SCC(=O)OCc3ccccc3)=C2C#N)o1` (stereo not drawn), the inhibition of disassembly was -1.12% (inactive).

As to `CC(=O)Nc1nonc1-c1nc2ccccc2n1Cc1ccccn1`, the inhibition of disassembly was 5.18% (inactive).

As to `O=C(CSc1nc2[nH]ncc2c(=O)n1-c1ccccc1)N1CCCc2ccccc21`, the inhibition of disassembly was 3.12% (inactive).

As for `C#CC(C)(C)NC(=O)CSc1nc2c(c(=O)n(C)c(=O)n2C)n1CCCC`, the inhibition of disassembly was 0.06% (inactive).

In the case of `CCOC(=O)c1nnn(CC(=O)Nc2cccc(F)c2)c1C(=O)OCC`, the inhibition of disassembly was -0.09% (inactive).

In the case of `COc1cccc(NC(=O)Cn2cnc3sc(C)c(S(=O)(=O)N4CCN(C)CC4)c3c2=O)c1`, the inhibition of disassembly was -0.73% (inactive).

Regarding `CCOC(=O)C1CCCN(C(=O)Cn2ncc3c(=O)oc4ccc(C)cc4c32)C1` (stereo not drawn), the inhibition of disassembly is -1.55% (inactive).

As to `CCn1c(SCC(=O)Nc2nccs2)nnc1-c1ccncc1`, the inhibition of disassembly is 1.46% (inactive).

In the case of `CCOc1ccc(N(CC(=O)NCc2ccc(OC)cc2)S(=O)(=O)c2c(C)noc2C)cc1`, the inhibition of disassembly was -1.57% (inactive).

With `CC12COC3(C(=O)Nc4ccc(Cl)cn4)CC1CCC32C` (stereo not drawn), the inhibition of disassembly is 0.35% (inactive).

For the compound `COc1ccc(CCNC(=O)c2cc(-c3ccc4c(c3)OCO4)on2)cc1OC`, the inhibition of disassembly was -0.34% (inactive).

Turning to `Cc1cccc(NC(=O)CSc2nnc(NC(=O)CN3CCOCC3)s2)c1`, the inhibition of disassembly was 0.22% (inactive).

With `COC(=O)C1C(=O)c2c([nH]c(C(=O)OCCSC)c2C)CC1C` (stereo not drawn), the inhibition of disassembly was -0.89% (inactive).

Regarding `O=C(CN1CCN(C(=O)c2cccc(F)c2)CC1)Nc1ccccc1F`, the inhibition of disassembly was 2.43% (inactive).

With `O=C(NC1(C(F)(F)F)N=C2SCCN2C1=O)c1ccco1` (stereo not drawn), the inhibition of disassembly is 1.38% (inactive).

On to `Cc1ccc(C2CC(c3cccc(Br)c3)n3nc(N)nc3N2)cc1` (stereo not drawn), for which the inhibition of disassembly was 0.65% (inactive).

Turning to `Cc1ccc(-n2ncc3c(=O)[nH]cnc32)c(C)c1`, the inhibition of disassembly was -2.48% (inactive).

Turning to `CCOc1ccc(C2C(C(=O)NC)=C(C)Nc3nc4ccccc4n32)cc1OC` (stereo not drawn), the inhibition of disassembly was -0.82% (inactive).

`COc1cccc(Nc2nnc(SCC(=O)N3CC(C)OC(C)C3)s2)c1` (stereo not drawn): the inhibition of disassembly is -3.96% (inactive).

In the case of `CCCOC(=O)Nc1sc2c(c1C(=O)OCC)CCC2`, the inhibition of disassembly is 1.34% (inactive).

As for `O=c1c2[nH]c3ccc(Cl)cc3c2ncn1Cc1ccccn1`, the inhibition of disassembly was -0.64% (inactive).

For the compound `CN1C(=O)c2ccccc2C(C(=O)NCCCN2CCCC2)C1c1c[nH]c2ccccc12` (stereo not drawn), the inhibition of disassembly is 1.77% (inactive).

Turning to `O=C(CCCN1C(=O)C2C3C=CC(C3)C2C1=O)N1CCN(c2ccccc2)CC1` (stereo not drawn), the inhibition of disassembly was -1.14% (inactive).

Consider `O=C(c1ccc2c(c1)N(Cc1ccc(F)cc1)C(=O)CS2)N1CCOCC1`, for which the inhibition of disassembly was 3.05% (inactive).

In the case of `CCOc1cc2c(cc1OCC)C(C(=O)O)C(c1ccc(OC)c(O)c1)N(C)C2=O` (stereo not drawn), the inhibition of disassembly was 0.12% (inactive).

With `CCOC(=O)N1CCC(Nc2c(NCCCN3CCN(c4ccc(OC)cc4)CC3)c(=O)c2=O)CC1`, the inhibition of disassembly is 1.14% (inactive).

Consider `Cc1cc(C)c(C)c(S(=O)(=O)Nc2ccc(O)cc2)c1C`, for which the inhibition of disassembly was 0.6% (inactive).

In the case of `CCN(CC)C(=O)N1CCN(C(=O)c2ccc(C)cn2)CC1`, the inhibition of disassembly was 0.26% (inactive).

`O=C(CCCCn1c(=O)[nH]c2ccccc2c1=O)NCc1ccc2c(c1)OCO2`: the inhibition of disassembly was 1.45% (inactive).

As to `CCOc1ccccc1NC(=O)C1CCC(CNc2c(N3CCOCC3)c(=O)c2=O)CC1` (stereo not drawn), the inhibition of disassembly is 0.11% (inactive).

In the case of `CC1C=CCC2C(=O)N(c3cccc(C(=O)N4CCCCCC4)c3)C(=O)C12` (stereo not drawn), the inhibition of disassembly was -0.22% (inactive).

Take `COc1ccc2c(c1)CCc1c(C(=O)N3CCCC3)noc1-2`: the inhibition of disassembly was -0.25% (inactive).

With `O=C(CN1CCN(c2ncc(C(F)(F)F)cc2Cl)CC1)Nc1ccc2c(c1)OCO2`, the inhibition of disassembly was 2.15% (inactive).

For the compound `COc1ccc(C2C3=C(OC(C)=O)c4ccccc4C3=Nc3c2c(=O)n(C)c(=O)n3C)cc1` (stereo not drawn), the inhibition of disassembly is -0.28% (inactive).

Consider `Cc1nnc(NC(=O)CCC(=O)N2CCC(C)CC2)s1`, for which the inhibition of disassembly is -1.57% (inactive).

With `COc1ccc(CCNC(=O)CCCCn2c(=O)[nH]c3ccccc3c2=O)cc1OC`, the inhibition of disassembly is -2.22% (inactive).
